For 57 molecules, binding (percent of control) results are on record in PubChem BioAssay AID588358 (NMMLSC, 2011).

Structures are written as SMILES. In all, about 310,000 compounds went through this assay and about 1,500 (0.48%) were called active. The sample holds actives, similar compounds and a random draw of the others, so the mix is not that of the screen.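 How the source made its calls: active means binding more than 3 SD below its plate's average and above zero; inconclusive means below that plate limit but binding exactly zero; inactive means the rest.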

For this assay, the target named is Desmoglein-3 (Homo sapiens) (UniProt P32926). In words: inhibitors of pemphigus antibody binding to DSG3, primary screen, biochemical, bead-based, flow cytometry, scFv-GFP (AID 588358).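 Further: hits lower antibody fragment binding to DSG3.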 The note with it: DSG3-coupled beads, scFv-anti-DSG3-GFP binding, at 10 µM, hits give low values. A general note: A flow cytometer gives signals particle by particle.
Chain of Desmoglein-3 (Homo sapiens) (P32926 whole entry, looked up, the tested form may be a part): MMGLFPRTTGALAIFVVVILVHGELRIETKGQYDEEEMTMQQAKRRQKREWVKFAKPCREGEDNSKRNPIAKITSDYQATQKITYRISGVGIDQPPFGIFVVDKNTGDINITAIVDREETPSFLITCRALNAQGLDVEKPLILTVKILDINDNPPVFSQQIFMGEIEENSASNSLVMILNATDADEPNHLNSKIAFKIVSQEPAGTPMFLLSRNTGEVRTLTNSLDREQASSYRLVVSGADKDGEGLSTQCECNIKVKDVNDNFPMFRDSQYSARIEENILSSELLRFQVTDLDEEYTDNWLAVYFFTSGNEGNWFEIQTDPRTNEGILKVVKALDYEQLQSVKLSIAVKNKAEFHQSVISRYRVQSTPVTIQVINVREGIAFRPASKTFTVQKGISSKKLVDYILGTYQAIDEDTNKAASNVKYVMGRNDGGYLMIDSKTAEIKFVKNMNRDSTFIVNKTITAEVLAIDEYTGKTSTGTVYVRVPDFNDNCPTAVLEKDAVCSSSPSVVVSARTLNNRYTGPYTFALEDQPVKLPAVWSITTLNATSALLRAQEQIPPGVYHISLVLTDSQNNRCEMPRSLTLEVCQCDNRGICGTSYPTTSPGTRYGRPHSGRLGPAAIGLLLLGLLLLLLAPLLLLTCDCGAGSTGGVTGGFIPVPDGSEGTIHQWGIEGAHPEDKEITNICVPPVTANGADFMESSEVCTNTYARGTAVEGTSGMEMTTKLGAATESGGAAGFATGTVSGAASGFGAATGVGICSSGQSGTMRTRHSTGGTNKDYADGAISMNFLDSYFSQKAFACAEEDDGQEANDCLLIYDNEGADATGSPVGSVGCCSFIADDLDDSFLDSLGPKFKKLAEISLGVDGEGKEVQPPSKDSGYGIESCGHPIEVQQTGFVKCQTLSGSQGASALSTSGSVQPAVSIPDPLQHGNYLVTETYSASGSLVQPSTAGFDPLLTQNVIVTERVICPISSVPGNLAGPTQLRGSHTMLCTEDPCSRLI
Turning to `O=C(c1ccc(CSc2ccccc2)cc1)N1CCCCCC1`, the binding (percent of control) was 105% (inactive).

For the molecule `CCc1c(N=O)c(-c2ccccc2)n(O)[n+]1[O-]`, the binding (percent of control) is 95.9% (inactive).

As for `FC(F)(F)C1CCCN(c2nsc3ccccc23)C1` (configuration not stated), the binding (percent of control) was 59.3% (active). Consider `Clc1cccc(N=C2NN=C(c3ccc4c(c3)OCCO4)CS2)c1`, for which the binding (percent of control) was 97.3% (inactive). For the molecule `COc1cccc(OC)c1C(=O)Nc1sc2c(c1C(N)=O)CCCC2`, the binding (percent of control) is 109% (inactive).

As to `Cc1ccc(NC(=O)CN2CCc3ccccc3C2)cc1`, the binding (percent of control) is 95.1% (inactive). Turning to `COc1ccc(-c2csc(Cc3nc(O)cs3)n2)cc1`, the binding (percent of control) is 8.21% (active). In the case of `Cc1cc(C)cc(NC(=O)COc2coc(CN3CCN(c4ccccc4)CC3)cc2=O)c1`, the binding (percent of control) is 104% (inactive). On to `COc1ccccc1C(=O)NC(=S)Nc1ccc(N2CCOCC2)cc1`, for which the binding (percent of control) was 101% (inactive). Regarding `CC(C)[C@H](NC(=O)c1ccccc1F)C(=O)Nc1cccc(S(=O)(=O)N2CCOCC2)c1`, the binding (percent of control) was 107% (inactive). For `c1ccc(CNCc2ccc(CNCc3ccccc3)cc2)cc1`, the binding (percent of control) is 102% (inactive).

With `Cc1cc(C)n(-c2ccc3nncn3n2)n1`, the binding (percent of control) is 99% (inactive). As to `c1ccc(Cn2nnc3c(NCC4CC4)ncnc32)cc1`, the binding (percent of control) was 101% (inactive). Consider `Cc1[nH]c2ccccc2c1C(=O)C(=O)NCc1nnnn1-c1cccc(F)c1`, for which the binding (percent of control) was 110% (inactive). In the case of `CN1OC[C@@H]2CN(C(=O)c3ccc(-c4ccccc4)cc3)[C@H](c3ccc(-c4cccc(F)c4)cc3)C[C@@H]21`, the binding (percent of control) is 98.8% (inactive).

On to `O=C(OCc1cn([C@H]2C[C@H](c3ccccc3)N(C(=O)c3cccs3)C[C@@H]2O)nn1)c1ccccc1`, for which the binding (percent of control) is 106% (inactive). Consider `O=C(NCCN1CCOCC1)c1ccc2c(c1)N(Cc1cccc(Cl)c1)C(=O)c1ccccc1S2(=O)=O`, for which the binding (percent of control) is 95.8% (inactive). As to `CCCCCCCCC(=O)NCCOc1ccccc1`, the binding (percent of control) is 96.9% (inactive). As for `O=[N+]([O-])c1ccc(N/N=C/c2ccccc2)cc1`, the figure is 102% (inactive). With `Cc1coc2c(O)cc3c(c12)OC1(N2CCCCC2)C(=O)NCCCC31` (configuration not stated), the binding (percent of control) was 62.7% (active). On to `CN(Cc1ccccc1)C(=O)CCC1CCN(C(=O)c2ccco2)CC1`, for which the binding (percent of control) is 91.8% (inactive). As for `O=[N+]([O-])c1ccc(N2CCN(c3ccc(O)cc3)CC2)c(Cl)c1`, the figure is 101% (inactive); as for `Cc1ccc(NC(=O)Cn2sc3ccccc3c2=O)cc1`, 58.5% (active). As for `C/C(=N\NC(=S)Nc1ccc(C)cc1)c1cc2ccccc2o1`, the binding (percent of control) was 83.6% (active).

Regarding `CN1CCN(c2ccncc2S(=O)(=O)N2CCCC2)CC1`, the binding (percent of control) was 102% (inactive). For `C/C(=N/NC(=S)Nc1ccccc1)c1ccc2c(c1)OCO2`, the binding (percent of control) is 98.1% (inactive).

In the case of `COc1cccc(-c2nc(CS(=O)CC(=O)NCc3ccc(F)cc3)c(C)o2)c1` (configuration not stated), the binding (percent of control) was 93.3% (inactive). For `COc1ccc(NC(=O)CCCOc2ccc(C(C)=O)cc2)cc1S(=O)(=O)N1CCCCC1` the value was 109% (inactive); for `O=C1CCC(C(=O)N2CCCCO2)CN1Cc1cccc(C(F)(F)F)c1` (configuration not stated), 90.7% (active); for `COc1ccc(C(CNC(=O)CSc2ccccc2)N2CCOCC2)cc1` (configuration not stated), 100% (inactive). For `CCOC(=O)C(C(=O)c1ccccc1)C(c1ccccc1)c1nccc2ccccc12` (configuration not stated), the binding (percent of control) was 108% (inactive). For the molecule `COc1ccc(S(=O)(=O)N(C)C)cc1NC(=O)COC(=O)c1n[nH]c2ccccc12`, the binding (percent of control) is 98.8% (inactive). For `COc1ccc([C@H]2C[C@@H](n3cc(COC(=O)c4ccccc4)nn3)[C@H](O)CN2C(=O)c2cccs2)cc1` the value was 106% (inactive). As for `O=C(O)c1cc2ccccc2c(=O)s1`, the figure is 53.2% (active).

For `O=c1c2[nH]c3ccc(Cl)cc3c2ncn1Cc1ccccn1`, the binding (percent of control) was 51% (active). Take `CCCCCC(=O)N1C[C@H](O)[C@@H](n2cc(COC(=O)c3ccccc3)nn2)C[C@@H]1c1ccc(C)cc1`: the binding (percent of control) was 102% (inactive). As for `CC1C(=O)N(Cc2cn(CC3CCCCC3)nn2)CCS(=O)(=O)N1Cc1ccc(-c2cccc(N(C)C)c2)cc1` (configuration not stated), the figure is 101% (inactive). Turning to `O=C(CSc1ccc([N+](=O)[O-])cn1)Nc1ccc(N2CCOCC2)cc1`, the binding (percent of control) is 96.9% (inactive).

For `COc1cccc(/C=N/NC(=O)C(=O)N2CCCC2)c1`, the binding (percent of control) was 102% (inactive). As for `COc1ccc(N2C(=O)CC(SC(C)C)C2=O)cc1` (configuration not stated), the figure is 68% (active); as for `CCOC(=O)c1c(CN2CCOCC2)n(-c2ccccc2)c2ccc(O)cc12`, 107% (inactive); as for `COc1ccc(CN2C(=O)C(CC(=O)NCc3cccc4ccccc34)CC(C(=O)N3CCOCC3)=C2C)cc1` (configuration not stated), 102% (inactive).

For `Cc1ccc(-c2ccc(C3=CC(=O)CC(C)(C)C3=O)cc2)cc1`, the binding (percent of control) was 97.6% (inactive).

Consider `COc1ccc(N2C(=O)CC(N3CCC(C(N)=O)CC3)C2=O)cc1` (configuration not stated), for which the binding (percent of control) is 97.6% (inactive).

Turning to `O=C(NCCS(=O)(=O)N1CCN(c2ccccc2)CC1)c1cc(=O)c2ccccc2o1`, the binding (percent of control) was 99.7% (inactive).

Consider `CCC(=C/c1sc2ccc3ccccc3c2[n+]1C)/C=C1\Sc2ccc3ccccc3c2N1C`, for which the binding (percent of control) is 75% (active). On to `CC1(C)CN(Cc2cccnc2)C(=O)[C@H]1CC(=O)Nc1ccc(Br)cc1`, for which the binding (percent of control) is 96.8% (inactive).

For `CCOc1ccc(CCNC(=O)COC(=O)c2ccc(C)c(S(=O)(=O)N3CCOCC3)c2)cc1OCC`, the binding (percent of control) is 97.5% (inactive).

Turning to `Cc1ccc(C(=O)N[C@H](C(=O)N2CCN(c3ncccn3)CC2)C(C)C)cc1`, the binding (percent of control) was 96.6% (inactive). As for `COCCn1c(C)cc(C2=NNC(=Nc3ccc(F)cc3)SC2)c1C`, the binding (percent of control) is 76.6% (active). For `O=C(CSc1ncn[nH]1)Nc1nc2c(F)c(F)c(F)cc2s1` the value was 94% (inactive); for `N#CCCN(C(=S)Nc1ccc(Cl)c(Cl)c1)C1CCCCC1`, 105% (inactive). On to `Cc1nc(-c2ccccc2)sc1C(=O)/C=C/N(C)C`, for which the binding (percent of control) is 97.8% (inactive). Turning to `O=C(CCCN1C(=O)C(c2ccccc2)Oc2cccnc21)Nc1ccccc1Br` (configuration not stated), the binding (percent of control) is 105% (inactive).

As to `COc1cc2ccccc2cc1C(=O)Nc1ccc(NC(=O)c2cccs2)cc1`, the binding (percent of control) was 87.2% (inactive). As for `Cc1cccc(C(=O)NC2CCN(CC(=O)Nc3cccc(Cl)c3)CC2)c1`, the binding (percent of control) was 92.9% (inactive).

For `CCN(CC)C(=O)C(C)N1c2cccc3cccc(c23)S1(=O)=O` (configuration not stated), the binding (percent of control) was 98.7% (inactive).
